In ChEMBL document CHEMBL3988442, “University of Dundee, Small-Polar-MMV Screening Library” (2021):
For some of these results: Entries with a potency or affinity are not part of this list.

Experiments:
Set-up in all cases: scale not given: direction of the effect not stated beside the values
[1] = biological target: Protein translocase subunit SecA (Escherichia coli (strain K12)) (UniProt P10408); assay: Assay to Identify E. coli SecA ATPase Inhibitors; assay type: functional; details: 30 µM
[2] = biological target: T1, Ubiquitin-activating enzyme e1, putative (Leishmania donovani (strain BPK282A1)) (UniProt E9BSI1); assay: Leishmania donovani Ubiquitin Activating Enzyme (LdE1); assay type: functional; details: 30 µM
T1 sequence (whole entry): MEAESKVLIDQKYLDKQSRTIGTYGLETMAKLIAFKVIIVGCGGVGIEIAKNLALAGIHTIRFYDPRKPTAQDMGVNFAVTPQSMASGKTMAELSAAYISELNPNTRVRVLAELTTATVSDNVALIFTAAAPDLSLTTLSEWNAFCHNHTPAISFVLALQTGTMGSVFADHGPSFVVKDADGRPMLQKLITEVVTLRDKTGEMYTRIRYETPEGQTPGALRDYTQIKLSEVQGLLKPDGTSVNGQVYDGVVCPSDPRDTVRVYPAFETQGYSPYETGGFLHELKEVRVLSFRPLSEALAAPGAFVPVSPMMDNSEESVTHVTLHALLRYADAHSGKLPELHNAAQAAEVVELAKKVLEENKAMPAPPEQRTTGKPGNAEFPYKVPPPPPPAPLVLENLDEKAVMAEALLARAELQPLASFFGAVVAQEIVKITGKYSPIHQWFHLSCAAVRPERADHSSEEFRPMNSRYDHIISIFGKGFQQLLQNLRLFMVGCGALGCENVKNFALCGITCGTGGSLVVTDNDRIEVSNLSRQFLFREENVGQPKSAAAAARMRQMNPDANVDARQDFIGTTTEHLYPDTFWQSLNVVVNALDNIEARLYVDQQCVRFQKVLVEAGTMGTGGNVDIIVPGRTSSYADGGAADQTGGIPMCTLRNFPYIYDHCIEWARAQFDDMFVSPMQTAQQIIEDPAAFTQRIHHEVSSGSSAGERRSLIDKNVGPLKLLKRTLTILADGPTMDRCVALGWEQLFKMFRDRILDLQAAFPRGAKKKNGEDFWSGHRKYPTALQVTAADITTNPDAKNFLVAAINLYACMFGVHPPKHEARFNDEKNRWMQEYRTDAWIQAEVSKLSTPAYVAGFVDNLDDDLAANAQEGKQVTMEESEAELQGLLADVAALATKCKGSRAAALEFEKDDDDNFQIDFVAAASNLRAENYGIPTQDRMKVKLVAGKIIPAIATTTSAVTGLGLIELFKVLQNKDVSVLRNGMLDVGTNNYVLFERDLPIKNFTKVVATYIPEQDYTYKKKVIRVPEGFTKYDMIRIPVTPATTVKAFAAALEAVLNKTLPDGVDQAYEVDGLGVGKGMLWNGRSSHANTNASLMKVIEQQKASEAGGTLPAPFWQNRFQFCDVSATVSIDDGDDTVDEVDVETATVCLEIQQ

[3] = biological target: AMP-activated protein kinase, AMPK (Homo sapiens) (UniProt P54646+O43741+P54619+Q9UGJ0+Q9Y478+Q13131+Q9UGI9); assay: AMP-dependent Kinase enzyme assay. An in vitro enzyme assay that detects ADP turnover that is directly proportional to AMPK activity. This uses naive AMPK that is activated during the assay with MK-8722; assay type: functional; details: 30 µM
[4] = biological target: Sialic acid-binding Ig-like lectin 9 (Homo sapiens) (UniProt Q9Y336); assay: Hs-Siglec9 ALPHAscreen SOP 20170721; details: 10 µM
Chain of Sialic acid-binding Ig-like lectin 9 (Homo sapiens) (Q9Y336 whole entry): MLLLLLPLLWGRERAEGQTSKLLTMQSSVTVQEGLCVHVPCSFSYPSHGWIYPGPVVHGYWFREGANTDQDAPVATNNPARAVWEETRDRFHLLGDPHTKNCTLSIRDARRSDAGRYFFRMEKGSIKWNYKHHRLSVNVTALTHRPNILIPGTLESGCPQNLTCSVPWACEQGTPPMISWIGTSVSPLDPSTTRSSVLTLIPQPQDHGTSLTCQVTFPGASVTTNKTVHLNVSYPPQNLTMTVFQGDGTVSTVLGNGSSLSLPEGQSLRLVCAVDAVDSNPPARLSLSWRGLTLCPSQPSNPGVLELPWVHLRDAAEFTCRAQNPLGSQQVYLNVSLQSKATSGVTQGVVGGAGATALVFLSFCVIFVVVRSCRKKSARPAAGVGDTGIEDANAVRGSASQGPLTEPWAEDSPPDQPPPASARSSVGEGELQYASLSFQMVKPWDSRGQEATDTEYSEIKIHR

[5] = test system: Trypanosoma cruzi; assay: Trypanosoma cruzi phosphomannomutase and mannose-1-phosphate guanylyltransferase assay; assay type: functional; details: 10 µM
[6] = biological target: T2, Arginase-2, mitochondrial (Homo sapiens) (UniProt P78540); assay: in vitro enzyme assay to detect the production of urea directly proportional to the activity of Arginase II; assay type: functional; details: 33.3 µM; also: in the data most compounds retested in dose-response had high values
T2 sequence (whole entry): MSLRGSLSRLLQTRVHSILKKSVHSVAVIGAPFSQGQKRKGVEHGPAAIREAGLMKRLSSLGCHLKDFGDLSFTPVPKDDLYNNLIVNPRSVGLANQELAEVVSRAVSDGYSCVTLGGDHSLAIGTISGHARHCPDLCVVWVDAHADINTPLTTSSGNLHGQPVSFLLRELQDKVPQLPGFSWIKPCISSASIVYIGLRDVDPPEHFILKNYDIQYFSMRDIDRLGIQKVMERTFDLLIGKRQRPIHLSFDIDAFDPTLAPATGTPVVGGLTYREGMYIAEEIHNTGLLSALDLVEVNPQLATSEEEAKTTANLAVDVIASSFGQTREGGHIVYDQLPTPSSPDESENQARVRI

[7] = biological target: T3, Proteasome subunit beta (Trypanosoma cruzi) (UniProt O96673); assay: Trypanosoma cruzi proteasome chymotrypsin-like activity (TcProtChymo) assay.; also: in the data most compounds retested in dose-response had high values; assay type: functional; details: 9.37 µM
T3 sequence (whole entry): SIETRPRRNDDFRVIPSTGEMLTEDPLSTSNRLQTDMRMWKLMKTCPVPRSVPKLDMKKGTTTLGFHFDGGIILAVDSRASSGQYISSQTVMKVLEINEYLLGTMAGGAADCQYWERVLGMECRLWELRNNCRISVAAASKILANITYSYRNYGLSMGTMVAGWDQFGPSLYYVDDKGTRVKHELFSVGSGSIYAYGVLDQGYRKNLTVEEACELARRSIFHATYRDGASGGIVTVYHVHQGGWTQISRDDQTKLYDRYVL

[8] = species on record: Homo sapiens; assay: To identify inhibition of the IFN signalling (Jak-Stat) pathway via expression of an eGFP reporter gene under the control of an IFN-stimulated response element (ISRE) containing MxA promoter.; assay type: functional; details: 30 µM
[9] = biological target: T4, Tyrosyl-tRNA synthetase, putative (Trypanosoma cruzi (strain CL Brener)) (UniProt Q4DSP6); assay: Trypanosoma cruzi tyrosyl tRNA synthetase (TcYRS) _High Tyrosine SOP; assay type: functional; details: 30 µM; also: in the data most compounds retested in dose-response had high values
T4 sequence (whole entry): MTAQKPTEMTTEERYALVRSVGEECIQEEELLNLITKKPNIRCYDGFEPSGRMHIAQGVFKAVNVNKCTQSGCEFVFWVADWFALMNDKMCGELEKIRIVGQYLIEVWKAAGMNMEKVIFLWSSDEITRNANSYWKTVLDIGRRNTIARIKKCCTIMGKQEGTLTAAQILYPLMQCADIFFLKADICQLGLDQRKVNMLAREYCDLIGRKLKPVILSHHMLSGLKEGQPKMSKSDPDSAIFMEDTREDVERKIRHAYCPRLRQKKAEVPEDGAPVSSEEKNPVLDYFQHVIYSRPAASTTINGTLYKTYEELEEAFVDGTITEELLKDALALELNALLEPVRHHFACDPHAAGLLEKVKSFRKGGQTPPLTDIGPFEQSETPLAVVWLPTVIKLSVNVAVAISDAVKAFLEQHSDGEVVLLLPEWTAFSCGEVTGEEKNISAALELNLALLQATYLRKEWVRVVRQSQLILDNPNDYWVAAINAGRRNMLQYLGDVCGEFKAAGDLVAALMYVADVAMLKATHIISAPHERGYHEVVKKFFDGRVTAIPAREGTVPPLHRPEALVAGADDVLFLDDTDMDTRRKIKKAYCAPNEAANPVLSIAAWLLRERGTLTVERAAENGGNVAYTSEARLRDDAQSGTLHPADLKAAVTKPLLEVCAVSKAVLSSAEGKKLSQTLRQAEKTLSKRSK

[10] = biological target: T4, Tyrosyl-tRNA synthetase, putative (Trypanosoma cruzi (strain CL Brener)); assay: Trypanosoma cruzi tyrosyl tRNA synthetase (TcYRS) SOP; assay type: functional; details: 30 µM
[11] = biological target: Chromo domain-containing protein 1 (Saccharomyces cerevisiae (strain ATCC 204508 / S288c) (Baker's yeast)) (UniProt P32657); assay: ScCHD-1 Enzyme Inhibition Assay; assay type: functional; details: 30 µM; also: in the data most compounds retested in dose-response had high values
Chain of Chromo domain-containing protein 1 (Saccharomyces cerevisiae (strain ATCC 204508 / S288c) (Baker's yeast)) (P32657 whole entry, the tested form may be a part): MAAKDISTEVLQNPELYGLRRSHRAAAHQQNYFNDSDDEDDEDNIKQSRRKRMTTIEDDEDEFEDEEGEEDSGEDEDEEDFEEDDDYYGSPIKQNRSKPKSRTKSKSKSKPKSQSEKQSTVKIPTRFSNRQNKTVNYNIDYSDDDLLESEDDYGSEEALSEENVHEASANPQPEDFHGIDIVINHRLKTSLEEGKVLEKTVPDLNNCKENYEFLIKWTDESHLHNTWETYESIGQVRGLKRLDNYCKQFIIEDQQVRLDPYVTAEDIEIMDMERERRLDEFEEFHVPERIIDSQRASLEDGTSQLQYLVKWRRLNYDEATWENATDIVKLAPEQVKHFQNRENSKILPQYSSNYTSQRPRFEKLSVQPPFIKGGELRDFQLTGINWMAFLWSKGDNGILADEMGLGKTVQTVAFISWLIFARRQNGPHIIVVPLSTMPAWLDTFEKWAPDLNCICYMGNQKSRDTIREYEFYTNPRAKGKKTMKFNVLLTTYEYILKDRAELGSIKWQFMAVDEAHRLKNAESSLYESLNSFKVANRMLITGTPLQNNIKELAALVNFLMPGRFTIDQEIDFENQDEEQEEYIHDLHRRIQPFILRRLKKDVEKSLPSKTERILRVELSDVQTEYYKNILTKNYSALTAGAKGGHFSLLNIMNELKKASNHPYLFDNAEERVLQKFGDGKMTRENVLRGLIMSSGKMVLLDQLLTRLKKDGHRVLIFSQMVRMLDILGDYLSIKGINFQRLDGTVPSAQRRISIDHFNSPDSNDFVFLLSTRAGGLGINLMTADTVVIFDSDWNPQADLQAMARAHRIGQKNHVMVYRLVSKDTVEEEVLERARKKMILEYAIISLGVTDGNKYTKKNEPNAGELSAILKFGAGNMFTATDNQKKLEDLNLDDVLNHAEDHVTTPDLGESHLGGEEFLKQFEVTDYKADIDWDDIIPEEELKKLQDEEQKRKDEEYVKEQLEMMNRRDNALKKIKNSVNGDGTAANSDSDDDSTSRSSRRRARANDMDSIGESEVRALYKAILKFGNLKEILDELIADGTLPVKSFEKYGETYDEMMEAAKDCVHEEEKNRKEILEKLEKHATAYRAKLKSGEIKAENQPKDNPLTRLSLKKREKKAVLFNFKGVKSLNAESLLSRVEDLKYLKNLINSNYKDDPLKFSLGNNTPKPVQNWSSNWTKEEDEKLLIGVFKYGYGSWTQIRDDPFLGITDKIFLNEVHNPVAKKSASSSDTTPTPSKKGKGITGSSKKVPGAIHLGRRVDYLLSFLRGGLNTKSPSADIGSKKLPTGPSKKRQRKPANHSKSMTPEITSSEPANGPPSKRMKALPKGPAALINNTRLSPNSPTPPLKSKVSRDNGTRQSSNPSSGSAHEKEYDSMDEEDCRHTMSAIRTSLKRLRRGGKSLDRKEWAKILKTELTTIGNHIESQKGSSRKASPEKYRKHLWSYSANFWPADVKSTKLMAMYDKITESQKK

Chain of Protein translocase subunit SecA (Escherichia coli (strain K12)) (P10408 whole entry): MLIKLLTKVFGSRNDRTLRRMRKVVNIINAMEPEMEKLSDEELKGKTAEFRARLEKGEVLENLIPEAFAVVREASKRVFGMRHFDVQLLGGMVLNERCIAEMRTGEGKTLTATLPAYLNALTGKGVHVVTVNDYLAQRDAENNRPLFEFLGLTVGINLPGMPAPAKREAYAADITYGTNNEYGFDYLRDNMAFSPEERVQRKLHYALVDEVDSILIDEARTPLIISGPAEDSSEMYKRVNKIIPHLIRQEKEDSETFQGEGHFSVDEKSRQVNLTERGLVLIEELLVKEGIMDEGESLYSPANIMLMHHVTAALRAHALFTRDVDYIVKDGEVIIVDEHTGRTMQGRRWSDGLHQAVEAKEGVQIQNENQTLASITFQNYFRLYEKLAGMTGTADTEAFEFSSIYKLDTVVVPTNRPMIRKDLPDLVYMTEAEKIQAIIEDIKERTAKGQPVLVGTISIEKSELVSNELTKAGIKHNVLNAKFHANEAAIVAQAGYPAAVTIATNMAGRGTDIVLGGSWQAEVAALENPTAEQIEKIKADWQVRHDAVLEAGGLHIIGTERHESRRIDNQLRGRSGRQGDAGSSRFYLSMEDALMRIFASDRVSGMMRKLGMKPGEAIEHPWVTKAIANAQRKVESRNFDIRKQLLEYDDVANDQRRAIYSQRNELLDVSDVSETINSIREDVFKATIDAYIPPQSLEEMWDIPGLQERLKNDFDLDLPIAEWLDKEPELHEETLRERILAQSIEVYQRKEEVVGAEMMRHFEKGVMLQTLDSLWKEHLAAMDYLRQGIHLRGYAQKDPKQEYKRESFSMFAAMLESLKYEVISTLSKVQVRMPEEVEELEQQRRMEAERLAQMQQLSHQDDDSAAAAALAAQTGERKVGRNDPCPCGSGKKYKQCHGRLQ

Row | Structure (SMILES) | Percent Effect [1] [%] | Percent Effect [2] [%] | Percent Effect [3] [%] | Percent Effect [4] [%] | Percent Effect [5] [%] | Percent Effect [6] [%] | Percent Effect [7] [%] | Percent Effect [8] [%] | Percent Effect [9] [%] | Percent Effect [10] [%] | Percent Effect [11] [%]
1 | CCOCCN1CCN(Cc2nc(C3CC3)no2)CC1CC (stereo not given) | -6.05 | 5.48 | 6.32 | 25.2 | 10.4 | 0.909 | 9.41 | 2.26 | 3.23 | 7.5 | -5.89
2 | OCC1CCCN1c1cc(NCCc2c[nH]c3ccccc23)ncn1 (stereo not given) | -4.95 | 0 | 12.3 | -7.58 | -2.15 | 0 | 18.6 | 35.3 | 1.07 | 7.5 | -5.88
3 | CCC(=O)N1CCC(c2nnc(Cn3cccn3)n2C2CC2)CC1 | -5.96 | 18.1 | -4.09 | 12.6 | 2.23 | -0.442 | 8.07 | -1.41 | 4.21 | 12.8 | -0.227
4 | Cc1noc([C@H]2C[C@@H]3CCN(CC4CC4)C[C@H]3O2)n1 | -4.27 | 7.79 | 4.66 | 0.715 | -1.48 | -0.645 | 3.13 | 4.2 | -1.06 | 3.85 | -3.28
5 | c1ccc(C2CCCN2Cc2nnnn2C2CC2)cc1 (stereo not given) | -4.62 | -6.94 | -1.81 | -5.25 | -3.01 | -1.32 | 9.12 | -12.1 | 3.16 | 0 | 7.75
6 | COCCN1C[C@@H]2CN(Cc3ccsc3)CCC[C@]2(C(=O)O)C1 | 0.995 | 10.4 | 4.76 | -2.5 | -5.23 | 11 | 16.5 | 13.1 | 4.23 | 14.1 | -4.97
7 | O=C1NCC2(CCCN(CCc3ccccc3)C2)Oc2ccccc21 (stereo not given) | -3.06 | 6.76 | 2.18 | -8.67 | -3.36 | 2.55 | 6.86 | 15.8 | -1.07 | 6.49 | -14.2
8 | CCc1nc(C2CCCN(C(=O)c3ccc4[nH]nnc4c3)C2)no1 (stereo not given) | -3.01 | 0 | 1.62 | 0.134 | -4.8 | 4 | 17.2 | 11.3 | 0 | 0 | -11.2
9 | CCc1noc(C2CCCCN2C(=O)c2ccoc2C)n1 (stereo not given) | -3.77 | 4 | -0.569 | 3.61 | -7.47 | -4.05 | 13.9 | -6.22 | 1.06 | 5.13 | -6.62
10 | COc1ccc(CNC(C)c2cccc(Cl)c2)c(OC)c1OC (stereo not given) | -1.96 | 10.7 | -5.69 | 5.99 | 6.52 | 4.69 | 5.58 | 16.5 | 0.546 | 6.17 | -1.65
11 | Cc1ccc(NC2CCN(C(=O)COCC(F)(F)F)CC2)nn1 | -6.28 | 6.33 | -2.75 | 3.15 | -1.95 | -2.37 | 10.1 | 12.1 | 2.08 | 2.53 | 3.78
12 | O=c1nc(SCc2ccncc2)c2c(n1CCO)CCCC2 | -0.843 | 16.4 | -2.68 | 11.4 | 3.92 | 19.6 | 21.8 | 19.8 | 3.23 | 7.5 | -7.55
13 | Cc1cnn(CC2CN(Cc3nccn3C)CCO2)c1 (stereo not given) | -2.86 | 5.41 | -4.03 | 2.01 | -1.95 | 3.14 | 1.44 | 8.74 | 6.93 | 11 | -1.23
14 | O=C(c1ccc2c(c1)OCO2)N1CCCC(n2cccn2)C1 (stereo not given) | -1.59 | 10.8 | -7.46 | -3.52 | 7.64 | -4.01 | 3.24 | 27.9 | 8.37 | 11.1 | -7.12
15 | Cc1noc(NC(=O)c2ccc(C)c(F)c2)n1 | -3.93 | 20.2 | 3.63 | -2.91 | 4.63 | 0 | 11.7 | 64 | 9.36 | 26.6 | -5.98
16 | N#Cc1c(F)cccc1N1CCC(NS(=O)(=O)c2cccs2)CC1 | 0.0864 | -11 | 24.6 | -2.85 | -9.6 | -0.455 | 14 | 34.2 | -15.1 | -20 | -4.33
17 | CN(C)CCNC(=O)CNC(=O)N1CCc2c([nH]c3ccc(Cl)cc23)C1 | -4.87 | -1.33 | 9.82 | 0.772 | -2.55 | -9.33 | 0.185 | -14.7 | -1.06 | -7.69 | -0.829
18 | CCN1CCn2c(C)cnc2C12CCN(C(=O)CC(C)C)CC2 | -1.23 | 10.7 | 6.38 | -1.92 | -4.83 | -59 | 18.1 | 1.06 | 0 | 5 | -5.61
19 | CC(C)C(=O)NC1CCN(Cc2cccc3c2OCCO3)CC1 | -2.08 | -1.27 | 4.8 | 0.497 | -2.36 | 3.66 | -2.06 | 17.1 | 2.08 | -2.53 | -21.1
20 | COc1c(CNC2CCN(c3ncccn3)CC2)c(C(C)C)nn1C | -4.79 | 10.5 | 4.83 | -4.46 | -6.26 | 7.55 | 2.79 | -4.77 | 6.4 | 16.1 | -4.31
